Assay results published in the supplement of paper PMC6555819.

How the values were obtained:
Test in all cases: PBM binding z-score (relative to random genomic background probes); higher = stronger binding; sequences stand for … in GC…GCGATTGACAGCGTAGAATGAAGG
[1] = system: FXR:RXRa (NR concentration 270 nM, RXRa partner concentration 90 nM)
How it was run: (§1)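 Ligand-free nuclear receptor dimers were applied to custom Agilent 4×180K protein-binding microarrays whose double-stranded probes carried direct-repeat seeds, single-nucleotide variants, half-site ablations and random human genomic background sequences in 34-nt variable regions. Incubation lasted 1 h. Binding z-scores were computed against the random background probes from regression-normalized fluorescence.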

[2] = system: LXRa:RXRa (NR concentration 270 nM, RXRa partner concentration 90 nM)
How it was run: as §1

[3] = system: LXRa homodimer (NR concentration 270 nM)
How it was run: as §1

[4] = system: LXRb:RXRa (NR concentration 270 nM, RXRa partner concentration 90 nM)
How it was run: as §1

[5] = system: LXRb homodimer (NR concentration 270 nM)
How it was run: as §1

[6] = system: PPARa:RXRa (NR concentration 270 nM, RXRa partner concentration 90 nM)
How it was run: as §1

[7] = system: PPARg:RXRa (NR concentration 180 nM, RXRa partner concentration 90 nM)
How it was run: as §1

[8] = system: PPARg:RXRa 270nM:90nM, anti-RXR (NR concentration 270 nM, RXRa partner concentration 90 nM)
How it was run: as §1

[9] = system: PPARg:RXRa 30nM:10nM, anti-RXR (NR concentration 30 nM, RXRa partner concentration 10 nM)
How it was run: as §1

[10] = system: PPARg:RXRa 90nM:30nM, anti-RXR (NR concentration 90 nM, RXRa partner concentration 30 nM)
How it was run: as §1

[11] = system: PPARg:RXRa DBDmut IVT, anti-RXR (DBD mutation: RXRa K156A/R161A, NR concentration 270 nM, RXRa partner concentration 90 nM)
How it was run: as §1

[12] = system: PPARg:RXRa IVT, anti-PPARg (NR concentration 270 nM, RXRa partner concentration 90 nM)
How it was run: as §1

[13] = system: PPARg DBDmut:RXRa IVT, anti-PPARg (DBD mutation: PPARg1 K132A/R137A, NR concentration 270 nM, RXRa partner concentration 90 nM)
How it was run: as §1

[14] = system: PPARg DBDmut IVT, anti-PPARg (DBD mutation: PPARg1 K132A/R137A, NR concentration 270 nM)
How it was run: as §1

[15] = system: PPARg homodimer (NR concentration 180 nM)
How it was run: as §1

[16] = system: PXR:RXRa (NR concentration 270 nM, RXRa partner concentration 90 nM)
How it was run: as §1

[17] = system: PXR homodimer (NR concentration 270 nM)
How it was run: as §1

[18] = system: RARa:RXR (NR concentration 270 nM, RXRa partner concentration 90 nM)
How it was run: as §1

[19] = system: RARa homodimer (NR concentration 270 nM)
How it was run: as §1

[20] = system: RARb:RXRa (NR concentration 270 nM, RXRa partner concentration 90 nM)
How it was run: as §1

Sequence | PBM binding z-score [1] | PBM binding z-score [2] | PBM binding z-score [3] | PBM binding z-score [4] | PBM binding z-score [5] | PBM binding z-score [6] | PBM binding z-score [7] | PBM binding z-score [8] | PBM binding z-score [9] | PBM binding z-score [10] | PBM binding z-score [11] | PBM binding z-score [12] | PBM binding z-score [13] | PBM binding z-score [14] | PBM binding z-score [15] | PBM binding z-score [16] | PBM binding z-score [17] | PBM binding z-score [18] | PBM binding z-score [19] | PBM binding z-score [20]
CCTTACGGGTGACGAGGTTATAGCACGACGAGCG | 0.791 | 0.766 | -0.00764 | 0.572 | -0.569 | 2.24 | 1.89 | 1.82 | -0.0114 | 1.22 | 1.91 | 2.65 | 0.21 | -0.275 | 1.21 | 0.931 | -0.0569 | 1.52 | 0.128 | 1.1
CATACAGGGTCAGCCAGGCCAGAGTAGGGACGGC | 4.87 | 3.33 | -0.255 | 2.24 | 0.282 | 4.45 | 3.65 | 3.21 | 0.666 | 2.01 | 1 | 2.6 | 0.502 | 0.692 | 1.27 | 2.5 | 0.168 | 3.13 | 0.562 | 4.1
ATCTCTAGGTAACCAAGTTTAGTGAATGCCGAAC | 0.39 | 0.24 | 0.318 | 0.275 | 0.481 | 0.803 | 0.412 | 0.529 | 0.254 | 0.616 | 3.62 | 2.79 | 0.887 | 1.75 | 0.787 | 0.564 | 0.333 | 0.55 | 1.08 | 0.627
CGAACTAGATCATCCAGGACAGTGAATACATTGA | 0.155 | -0.152 | 0.195 | -0.18 | 0.286 | -0.169 | 0.554 | -0.19 | 0.138 | -0.219 | 2.02 | 1.22 | 0.762 | 0.684 | 0.315 | -0.222 | 0.306 | 0.105 | 1.19 | -0.2
ATATGTAGGTTACATCCGGGGCATTCAGGCTATG | 0.427 | 2.23 | 0.412 | 1.16 | 1.07 | 3.19 | 5.17 | 4.28 | 1.77 | 3.18 | 7.46 | 7.35 | 2.05 | 1.15 | 0.96 | 1.14 | 0.659 | 0.992 | 0.476 | 1.26
ATCTCTAGGTACCAAGTTCAGTGAAAGAGAGGAC | 0.701 | 0.609 | 0.346 | 0.651 | 0.845 | 0.892 | 0.678 | 1.23 | 0.604 | 1.03 | 0.464 | 0.878 | 1.07 | 0.989 | 0.548 | 1.42 | 1.37 | 0.711 | 0.57 | 1.28
TCTTGTAGGTCAACAGGAGGTTAAGAAAGATCGA | 5.53 | 4.75 | 1.77 | 3.93 | 1.27 | 5.74 | 7.68 | 6.79 | 5.3 | 6.38 | 6.99 | 8.17 | 2.81 | 3.87 | 2.63 | 3.9 | -0.245 | 4.71 | 0.468 | 4.57
